# PubChem BioAssay (NCI)
# Compounds without any hit were thinned out: in the full panel of roughly 83,000, 20% have a hit.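 Plates (96-well) were seeded with cells, treated with compound at one concentration, and incubated for 48 hours before percent growth was determined.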 Unmarked numbers belong to inactive results. Active and inactive are the calls of the source. Rule for the calls: active = growth percent below 10; inactive = the rest.
# What was measured:
# Assay in all cases: NCI-60 one-dose screen, 48 h (100 = growth as untreated, 0 = no growth, -100 = all killed)
# HCT-15 colon = system: HCT-15 colon
# HT29 colon = system: HT29 colon
# SNB-75 CNS = system: SNB-75 CNS
# SNB-19 CNS = system: SNB-19 CNS
# U251 CNS = settings: 10 µM unless noted
# PC-3 prostate = system: PC-3 prostate
# SK-MEL-5 melanoma = settings: 10 µM unless noted
# UACC-62 melanoma = system: UACC-62 melanoma
# SK-MEL-28 melanoma = system: SK-MEL-28 melanoma
# SK-MEL-2 melanoma = system: SK-MEL-2 melanoma
# EKVX NSCLC = settings: 10 µM unless noted
# SN12C renal = system: SN12C renal
# UO-31 renal = system: UO-31 renal
# TK-10 renal = system: TK-10 renal
# ACHN renal = system: ACHN renal
# CAKI-1 renal = system: CAKI-1 renal
# A498 renal = system: A498 renal
# CCRF-CEM leukemia = settings: 10 µM unless noted
# MOLT-4 leukemia = system: MOLT-4 leukemia
# LOX IMVI melanoma = settings: 10 µM unless noted
smiles,measurement,setting,value
O=C1C2=C(Nc3cc([N+](=O)[O-])ccc3N2)OC1c1c2ccccc2cc2ccccc12 (stereo not given),growth,HCT-15 colon; 10 µM unless noted,20.5%
same,growth,HT29 colon; 10 µM unless noted,51.4%
same,growth,SNB-75 CNS; 10 µM unless noted,52.4%
same,growth,SNB-19 CNS; 10 µM unless noted,40.2%
same,growth,U251 CNS,31.4%
same,growth,PC-3 prostate; 10 µM unless noted,20.5%
same,growth,SK-MEL-5 melanoma,56.7%
same,growth,UACC-62 melanoma; 10 µM unless noted,44.6%
same,growth,SK-MEL-28 melanoma; 10 µM unless noted,77.5%
same,growth,SK-MEL-2 melanoma; 10 µM unless noted,87.4%
same,growth,EKVX NSCLC,43.6%
same,growth,SN12C renal; 10 µM unless noted,30.6%
same,growth,UO-31 renal; 10 µM unless noted,28.3%
same,growth,TK-10 renal; 10 µM unless noted,73.5%
same,growth,ACHN renal; 10 µM unless noted,51.4%
same,growth,CAKI-1 renal; 10 µM unless noted,53.1%
same,growth,A498 renal; 10 µM unless noted,104%
same,growth,CCRF-CEM leukemia,9.72% (active)
same,growth,MOLT-4 leukemia; 10 µM unless noted,8.22% (active)
COc1ccc(-c2cscc2N)cc1,growth,HCT-15 colon; 10 µM,63.1%
same,growth,HCT-15 colon; 100 µM,63.9%
same,growth,HT29 colon; 10 µM,97.7%
same,growth,HT29 colon; 100 µM,52%
same,growth,SNB-19 CNS; 10 µM,82.9%
same,growth,SNB-19 CNS; 100 µM,57.6%
same,growth,U251 CNS,38.5% [100 µM]
same,growth,PC-3 prostate; 10 µM,98.4%
same,growth,PC-3 prostate; 100 µM,41.4%
same,growth,UACC-62 melanoma; 10 µM,43.4%
same,growth,UACC-62 melanoma; 100 µM,-9.3% (active)
same,growth,LOX IMVI melanoma,45.7%
same,growth,SK-MEL-28 melanoma; 10 µM,96.4%
same,growth,SK-MEL-28 melanoma; 100 µM,51.4%
same,growth,SK-MEL-2 melanoma; 10 µM,95.1%
same,growth,SK-MEL-2 melanoma; 100 µM,24.6%
same,growth,EKVX NSCLC,51.4% [100 µM]
same,growth,SN12C renal; 10 µM,71.2%
same,growth,SN12C renal; 100 µM,55.1%
same,growth,UO-31 renal; 10 µM,78%
same,growth,UO-31 renal; 100 µM,27%
same,growth,TK-10 renal; 10 µM,101%
same,growth,TK-10 renal; 100 µM,74.4%
same,growth,ACHN renal; 10 µM,54.7%
same,growth,ACHN renal; 100 µM,40.7%
same,growth,CCRF-CEM leukemia,31.3% [100 µM]
same,growth,MOLT-4 leukemia; 10 µM,66.4%
same,growth,MOLT-4 leukemia; 100 µM,38.6%
CC(C)(C)CC(C)(C)c1ccc(OCCSC(=N)N)cc1,growth,HCT-15 colon; 10 µM unless noted,1.48% (active)
same,growth,HT29 colon; 10 µM unless noted,2.71% (active)
same,growth,SNB-75 CNS; 10 µM unless noted,77.7%
same,growth,SNB-19 CNS; 10 µM unless noted,87%
same,growth,U251 CNS,12.3%
same,growth,PC-3 prostate; 10 µM unless noted,72.2%
same,growth,SK-MEL-5 melanoma,27.9%
same,growth,UACC-62 melanoma; 10 µM unless noted,66.5%
same,growth,LOX IMVI melanoma,8.68% (active)
same,growth,SK-MEL-28 melanoma; 10 µM unless noted,-72.7% (active)
same,growth,SK-MEL-2 melanoma; 10 µM unless noted,96.4%
same,growth,EKVX NSCLC,51.8%
same,growth,SN12C renal; 10 µM unless noted,53.7%
same,growth,UO-31 renal; 10 µM unless noted,37.2%
same,growth,TK-10 renal; 10 µM unless noted,72.3%
same,growth,ACHN renal; 10 µM unless noted,69.1%
same,growth,A498 renal; 10 µM unless noted,60.2%
same,growth,MOLT-4 leukemia; 10 µM unless noted,9.3% (active)
COC(=O)c1nc(=S)[nH]c(C(=O)OC)c1C(=O)c1ccc2ccccc2c1,growth,HCT-15 colon; 10 µM unless noted,99.2%
same,growth,HT29 colon; 10 µM unless noted,112%
same,growth,SNB-75 CNS; 10 µM unless noted,84.5%
same,growth,SNB-19 CNS; 10 µM unless noted,94.7%
same,growth,U251 CNS,97.6%
same,growth,PC-3 prostate; 10 µM unless noted,93.5%
same,growth,SK-MEL-5 melanoma,98.9%
same,growth,UACC-62 melanoma; 10 µM unless noted,89.4%
same,growth,LOX IMVI melanoma,94.7%
same,growth,SK-MEL-28 melanoma; 10 µM unless noted,106%
same,growth,SK-MEL-2 melanoma; 10 µM unless noted,104%
same,growth,EKVX NSCLC,103%
same,growth,SN12C renal; 10 µM unless noted,97.2%
same,growth,UO-31 renal; 10 µM unless noted,81%
same,growth,TK-10 renal; 10 µM unless noted,109%
same,growth,ACHN renal; 10 µM unless noted,101%
same,growth,CAKI-1 renal; 10 µM unless noted,86.2%
same,growth,CCRF-CEM leukemia,102%
same,growth,MOLT-4 leukemia; 10 µM unless noted,103%
O=C(Nc1c(Cl)cccc1Cl)Oc1cccc2cccnc12,growth,HCT-15 colon; 10 µM,27.9%
same,growth,HCT-15 colon; 100 µM,18.3%
same,growth,SNB-75 CNS; 10 µM,73.1%
same,growth,SNB-75 CNS; 100 µM,20.8%
same,growth,SNB-19 CNS; 10 µM,56.4%
same,growth,SNB-19 CNS; 100 µM,25.8%
same,growth,U251 CNS,19.5% [100 µM]
same,growth,PC-3 prostate; 10 µM,41%
same,growth,PC-3 prostate; 100 µM,19.3%
same,growth,UACC-62 melanoma; 10 µM,20.2%
same,growth,UACC-62 melanoma; 100 µM,-74.8% (active)
same,growth,SK-MEL-28 melanoma; 10 µM,73.9%
same,growth,SK-MEL-28 melanoma; 100 µM,38.5%
same,growth,SK-MEL-2 melanoma; 10 µM,79.8%
same,growth,SK-MEL-2 melanoma; 100 µM,25.9%
same,growth,EKVX NSCLC,-9.97% [100 µM] (active)
same,growth,SN12C renal; 10 µM,53.9%
same,growth,SN12C renal; 100 µM,33.1%
same,growth,UO-31 renal; 10 µM,17%
same,growth,UO-31 renal; 100 µM,6.51% (active)
same,growth,TK-10 renal; 10 µM,58.8%
same,growth,TK-10 renal; 100 µM,22.4%
same,growth,ACHN renal; 10 µM,38.8%
same,growth,ACHN renal; 100 µM,12.1%
same,growth,CAKI-1 renal; 10 µM,-9.81% (active)
same,growth,CAKI-1 renal; 100 µM,16.8%
same,growth,A498 renal; 10 µM,98.2%
same,growth,A498 renal; 100 µM,94.5%
same,growth,CCRF-CEM leukemia,8.09% [100 µM] (active)
same,growth,MOLT-4 leukemia; 10 µM,16.6%
same,growth,MOLT-4 leukemia; 100 µM,8.36% (active)
